Measured values from PubChem BioAssay AID2685 (National Center for Advancing Translational Sciences (NCATS), 2010).
About 2,100 (0.66%) of roughly 320,000 compounds were called active. Another 53% or so got no clear call; they are omitted. This is one part of a sample in which actives are shown more often than they occur. Calls follow the shape of the dose curve; as a rule, active = well fitted inhibition curve with a large enough effect in the signal ratio, with a control signal flat (not every such curve was filed as active); inconclusive = small, poorly fitted or top-dose-only effect, or effect the other way, or a change in a side signal; inactive = flat fitted curve, though single readings scatter; the % refers to the signal ratio.

Experiment: qHTS Assay for Lipid Storage Modulators in Drosophila S3 Cells;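 as to cell number change: cells counted by Cell Tracker Red CMTPX staining in the red channel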
Settings: BODIPY lipid droplet fluorescence, 18-24 h, cells fed with added oleic acid; cell number change: measured here: cell count max response; series mostly up to 46.1 µM
Summary of the method: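 Drosophila S3 cells got compounds at several concentrations plus oleic acid (400 uM solution). Laser-scanning cytometry with 488 nm excitation read lipid droplets at 500-530 nm and cells at 575-640 nm. Percent activity was relative to 20 uM Triacsin C.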
Potency is read from the fitted curve at half-maximal effect.

Row | SMILES | Potency | cell number change
1 | CCN(C(=O)COC(=O)/C=C/c1ccc(O)c(OC)c1)C1CCS(=O)(=O)C1 (centres undefined) | 13 µM (active) | -23.9%
2 | Cc1ccccc1NC(=O)CCc1nnc2ccc(N3CCC4(CC3)OCCO4)nn12 | inactive | 15.5%
3 | CCN1CCN(Cc2ccc(NC(=O)c3ccc(C)c(/C=C/c4cnc(Nc5cc(N6CCNCC6)nc(C)n5)cn4)c3)cc2C(F)(F)F)CC1 | 18.4 µM (active) | -17.2%
4 | O=C(c1ccc(CS(=O)c2cccc(Cl)c2)o1)N1CCCCCC1 (centres undefined) | inactive | -0.885%
5 | Fc1cccc(NC(=S)NC2CCCCCCC2)c1 | inactive | -22.8%
6 | COc1ccccc1NC(=O)c1c(Nc2ccccc2C)sc(C(=O)Nc2cccc(Cl)c2)c1N | 1.64 µM (active) | -26.6%
7 | Cn1c(=O)c(=O)n(C)c2cc(S(=O)(=O)N3CCCCCC3)ccc21 | inactive | 11.2%
8 | Cc1ccc(NC2SC(=O)N(CC(=O)O)C2=O)cc1 (centres undefined) | 23.1 µM (active) | -7.73%
9 | COc1ccc(S(=O)(=O)N2CCCC(C(=O)NCc3ccc4c(c3)OCO4)C2)cc1 (centres undefined) | inactive | 4.03%
10 | O=C(NCc1n[nH]c(=S)n1-c1ccccc1)c1ccc(S(=O)(=O)N2CCCCC2)cc1 | inactive | –
11 | COc1ccc(C2N=C(c3ccccc3)NC(c3ccccc3)=N2)cc1 | inactive | 1.5%
12 | Cc1ccc(Cl)cc1N(CC(=O)NC1CCCC1)C(=O)c1csnn1 | 0.82 µM (active) | 11.3%
13 | O=C(O)C1CCCN1C(=O)Nc1ccc(F)cc1 (centres undefined) | 6.51 µM (active) | 1.35%
14 | CC(=O)c1cccc(NC(=O)c2sc(Cl)nc2C)c1 | inactive | 12.6%
15 | Cc1cccc(C)c1NC(=S)N(Cc1ccco1)C1CCN(C(C)C)CC1 | inactive | 1.59%
16 | CCOc1ccc(/C=C/c2nc(C#N)c(NCCCN(C)C)o2)cc1 | inactive | -6.82%
17 | N#Cc1cccc(S(=O)(=O)Nc2c(NC3CCCCC3)c3ccccc3oc2=O)c1 | inactive | -28.3%
18 | O=C(O)CCCCCNc1nc2ncn(Cc3ccccc3)c2c(=O)[nH]1 | 32.6 µM (active) | -20%
19 | O=C(CSCC(=O)NCc1ccco1)NCc1ccco1 | 6.51 µM (active) | 16.7%
20 | CCOC(=O)C1=C(C)NC2=C(C(=O)c3ccccc32)C1c1cccc2ccccc12 (centres undefined) | 16.4 µM (active) | -15.2%

Row | SMILES | Potency | cell number change
21 | COc1ccc(N(CC(=O)NC2CC3CCC2C3)S(=O)(=O)c2ccc(C)cc2)cc1OC (centres undefined) | inactive | 8.82%
22 | COc1cc(CNC2CCCCC2OC)cc(OC)c1OC (centres undefined) | inactive | 3.58%
23 | COc1cccc(C(=O)N(Cc2nc(-c3cccc(C)c3)no2)C(C)C)c1OC | 18.4 µM (active) | -16.8%
24 | O=C1CN(C(=O)/C=C/c2cc(Br)ccc2F)CCN1 | inactive | 13.8%
25 | COc1ccc(NC(=O)C2CCN(S(=O)(=O)c3ccc4c(c3)NC(=O)C(C)S4)CC2)cc1 (centres undefined) | inactive | 2.12%
26 | COc1ccc(NC(=O)CSCc2cc(=O)n3c(C)csc3n2)cc1 | inactive | 4.18%
27 | O=C(CCCC(=O)OCC(F)(F)C(F)F)Nc1ccc(NC(=O)CCCC(=O)OCC(F)(F)C(F)F)cc1 | inactive | 25.6%
28 | CCCCCCCNC(=O)C1(CC2CC(c3ccc(Cl)cc3)=NO2)CCNCC1 (centres undefined) | inactive | -6.47%
29 | CC(C)C(=O)N1CCN(c2ccccc2NC(=O)c2ccc([N+](=O)[O-])o2)CC1 | inactive | -10.5%
30 | Cc1ccc(-c2nc(C#N)c(NCCN3CCCCC3)o2)cc1 | inactive | 1.25%
31 | COc1ccc(OC)c(NC(=O)CSc2ncccc2C(=O)O)c1 | inactive | –
32 | Cc1ccc(S(=O)(=O)NCC(=O)OCc2cc(=O)oc3c(C)c(C)ccc23)cc1C | inactive | 11.5%
33 | COCCCN(C(=O)c1ccccc1F)c1nc(-c2ccc(OC)cc2)cs1 | inactive | 7.94%
34 | Cc1ccccc1-n1ncc2c1CC(C)(C)CC2NC(=O)CCN1CCCCC1=O (centres undefined) | inactive | -9.29%
35 | CCOc1ccccc1NC(=O)CSc1nnc(CCC(=O)Nc2ccccc2F)n1C | inactive | -0.293%
36 | O=[N+]([O-])c1ccc(-c2ccc(/C=N/Nc3nc(N4CCCC4)nc(N4CCCC4)n3)o2)cc1 | inactive | -13%
37 | CCN(CC(=O)Nc1ccccc1OC)C(=O)C1CCC1 | inactive | 0.934%
38 | Cc1cc(C)n(-c2ccc(C(=O)NC3CCCCC3)cc2)n1 | inactive | 17.4%
39 | O=C(NCCc1ccc(Cl)cc1)Nc1ccc(F)cc1 | inactive | -2.02%
40 | COC(=O)c1cc(C)sc1NC(=O)CN1CCN(C(=O)c2ccco2)CC1 | 1.84 µM (active) | 3.78%

Row | SMILES | Potency | cell number change
41 | COCCCn1c(SCC(=O)Nc2ccc(C)cc2)nc2ccccc2c1=O | inactive | -12.3%
42 | CN1C(=O)c2cccc(NC(=O)CCc3ccccc3)c2C1=O | inactive | -9.83%
43 | CC1(CCc2ccccc2)NC(=O)N(CC(=O)O)C1=O (centres undefined) | inactive | -3.79%
44 | CC(C)c1nnc(SCC(=O)N2CCOCC2)n1C | inactive | 3.98%
45 | O=C(NC1CCCCC1)c1ccc2c(c1)OCO2 | inactive | 1.32%
46 | O=C(NNc1cccc(Cl)n1)Nc1ccc(Cl)cc1 | inactive | -10.7%
47 | COc1cccc(NC(=O)CSc2nnc3cc(C)nc(N)n23)c1 | inactive | -13.7%
48 | COc1ccc(NC(=O)CSc2nncs2)cc1S(N)(=O)=O | inactive | –
49 | Cc1ccc(CNC(=O)CSc2nccn(-c3ccc(C)c(F)c3)c2=O)cc1 | 14.6 µM (active) | -20%
50 | COC(=O)c1ccccc1NC(=O)N1CCN(c2ccccc2F)CC1 | inactive | 25.6%
51 | CCOC(=O)[C@H]1[C@H]2COc3ccc(Cl)cc3[C@@H]2N2C(=O)c3ccccc3NC(=O)[C@@]12C | inactive | -17%
52 | O=c1oc(-c2cccs2)nc2sc3c(c12)CCC3 | inactive | 1.06%
53 | C[N+]1(CCCCSc2ccc(O)cc2)CCCCC1 | 4.61 µM (active) | -4.93%
54 | CN(C)S(=O)(=O)c1ccc(C(=O)/C=C/c2cccnc2)cc1 | 0.326 µM (active) | 10.3%
55 | COc1ccc(N2CCN(C(=O)c3ccc(CNS(=O)(=O)c4cc(C)ccc4C)cc3)CC2)cc1 | 7.31 µM (active) | -25.1%
56 | Cc1cccc(NC(=O)CS(=O)(=O)c2cn(C)c3ccccc23)c1C | inactive | –
57 | CC(=O)NC(c1cccs1)c1cc(Br)c2cccnc2c1O (centres undefined) | inactive | 16.4%
58 | CCOC(=O)c1sc(NC(=O)c2cccs2)nc1C | inactive | 7.32%
59 | CCN1C(=O)/C(=C2\SC(N3CCCCC3)=NC2=O)c2ccccc21 | inactive | -29.3%
